The source of these data is PubChem BioAssay AID848 (Columbia University Molecular Screening Center, 2007).

Hit rate of the full screen: of about 93,000 compounds, about 160 (0.17%) were called active.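 Rule for the calls: active = cell count reduction exceeding the screen mean by over 5 SD, scaled to untreated wells per plate (cut at about 78% in these data); inactive = the rest.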 Shown is part of a subset that was picked to be rich in actives.

This test is described as follows: HUVEC nuclei count loss under TNFa – imaging, Hoechst nuclei count, cytotoxicity control for VCAM1 expression modulator project, primary screen (AID 848).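 Note: cells counted after 24 h of TNF alpha exposure following the 1 h pretreatment.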 Conditions: HUVEC TNFalpha-stimulated, at 2 µM, stronger effect = higher value.
With `CCCCNC(=O)CSc1nc2ccc(NC(=O)CSc3nnc(COc4ccccc4C)n3C)cc2s1`, the cell count reduction is -20.8% (inactive).

As for `Cc1cc(C)c2nc(NC(=O)c3ccc4c(c3)OCO4)sc2c1`, the cell count reduction is -4.3% (inactive).

With `CCOC(=O)c1nc(C)n(-c2ccc(Cl)cc2Cl)n1`, the cell count reduction is -3.8% (inactive).

With `CC(=O)N1CCCc2cc(S(=O)(=O)CCC(=O)N3CCN(c4ccccc4)CC3)ccc21`, the cell count reduction was -22.4% (inactive).

On to `CC(C)c1ccc(/C=C/C(=O)NNC(=O)c2cccnc2)cc1`, for which the cell count reduction was -4.2% (inactive).

Take `Cc1c(NC(=O)/C=C/C(=O)O)cccc1[N+](=O)[O-]`: the cell count reduction is -2.4% (inactive).

Take `CC1CN(c2nc(-c3ccccc3)nnc2-c2ccccc2)CC(C)O1` (stereo unspecified): the cell count reduction was -11% (inactive).

With `O=C1CSC(c2ccccc2)N1c1nc(-c2ccc(Cl)cc2Cl)cs1` (stereo unspecified), the cell count reduction was 12.4% (inactive).

For `c1ccc(CSc2ncnc3c2sc2nc(N4CCOCC4)c4c(c23)CCCC4)cc1`, the cell count reduction is -21.4% (inactive).

`O=C(Nc1ccccc1)c1ccc2nsnc2c1`: the cell count reduction is 5.4% (inactive).

Regarding `Cc1cc(-c2cccs2)nc(-n2cccc2)n1`, the cell count reduction was 3.7% (inactive).

As to `CC(=O)N/C(=C/c1ccc(Cl)cc1)C(=O)NCCc1c[nH]c2ccccc12`, the cell count reduction is -23.5% (inactive).

As for `O=C(Nc1ccccc1)O/N=C1\CCCCC1c1ccc([N+](=O)[O-])cc1[N+](=O)[O-]` (stereo unspecified), the cell count reduction was -15.6% (inactive).

As for `O=C(Cc1ccc(S(=O)(=O)N2CCOCC2)s1)NCCC(c1ccccc1)c1ccccc1`, the cell count reduction was -20.2% (inactive).

For `CCC(=O)Nc1ccc(C(=O)Nc2cccc(OC)c2)cc1`, the cell count reduction was -29.2% (inactive).

For the molecule `CC(C)(C)NS(=O)(=O)c1ccc(NC(=O)NC2CCCCC2)cc1`, the cell count reduction is 2.5% (inactive).

As to `COc1ccc(NS(=O)(=O)c2ccc(NC(=S)NC(=O)CC(C)C)cc2)cc1`, the cell count reduction was -22.5% (inactive).

`COc1ccc(/C=C(\NC(=O)c2ccc(OC)c(OC)c2)C(=O)NCCc2c[nH]c3ccccc23)cc1`: the cell count reduction is -3.8% (inactive).

Consider `Fc1ccccc1COc1ccccc1CNCc1ccncc1`, for which the cell count reduction was 2.6% (inactive).

With `COCCCNCC(=O)Nc1sc(C)c(C)c1C(=O)OC`, the cell count reduction is -27.9% (inactive).

With `O=C(Nc1ccccc1Cl)O/N=C(/c1ccccc1)c1ccccn1`, the cell count reduction is 9.5% (inactive).

On to `CCNC(=S)N1CCN(C(=O)c2ccco2)CC1`, for which the cell count reduction is 15% (inactive).

Turning to `CCn1c2ccccc2c2cc(NC(=S)N3CCOCC3)ccc21`, the cell count reduction is -4% (inactive).

On to `CCSc1nnc(-c2cc3c(s2)-c2ccccc2CC3)o1`, for which the cell count reduction is -4.1% (inactive).

For the molecule `O=C(CNC(=O)OCc1ccccc1)Oc1cc2oc(=O)cc(-c3ccccc3)c2cc1Cl`, the cell count reduction is 0% (inactive).

Turning to `Clc1ccc(-c2cc(COc3ccccc3)no2)cc1Cl`, the cell count reduction was 2% (inactive).

With `CCCc1ccc(OCc2ccc(C(=O)N/N=C/c3cccc([N+](=O)[O-])c3)o2)c(OC)c1`, the cell count reduction is 11.6% (inactive).

Regarding `Cc1n[nH]c(=S)n1/N=C/c1ccc(Br)o1`, the cell count reduction is -5.8% (inactive).

On to `O=S(=O)(N/N=C\c1cccn1-c1ccccc1)c1ccc2ccccc2c1`, for which the cell count reduction is -15.3% (inactive).

Consider `O=C1CCCC2=C1C(c1ccccc1)n1c(s/c(=C/c3cccc(F)c3)c1=O)=N2` (stereo unspecified), for which the cell count reduction was -15.2% (inactive).

In the case of `O=C(CSc1nnc(-c2c[nH]c3ccccc23)o1)c1ccccc1`, the cell count reduction is -13.6% (inactive).

Take `COc1ccc(/C=N/Nc2nc3ccccc3c(=O)[nH]2)cc1`: the cell count reduction was 18.9% (inactive).

In the case of `O=C(Oc1ccccc1)Oc1ccc2c(c1)oc(=O)c1ccccc12`, the cell count reduction was -8.6% (inactive).

Regarding `Cc1ccc(C2CC2C(=O)NN)cc1` (stereo unspecified), the cell count reduction was -10.3% (inactive).

Take `COC(=O)CNC(=O)c1ccccc1[N+](=O)[O-]`: the cell count reduction is -19.5% (inactive).

As for `CC1(C)Cc2c(sc3nc(SCC(=O)NCc4ccccc4)n(-c4ccccc4)c(=O)c23)CS1`, the cell count reduction is -2.4% (inactive).

Turning to `Cc1ccc(-n2c(CNc3ccc(F)cc3)nnc2SCC(=O)N2CCOCC2)cc1`, the cell count reduction is -20.7% (inactive).

With `O=C(Nc1cc(C(F)(F)F)ccc1Cl)c1cc2nc3c(c(C(F)(F)F)n2n1)CCCC3`, the cell count reduction is -32.1% (inactive).

Regarding `CN(C)C(CNC(=O)CCCOc1ccccc1)c1ccco1` (stereo unspecified), the cell count reduction is -22.1% (inactive).

On to `COc1cc(/C=N/O)cc(Br)c1OS(=O)(=O)c1ccc(C)cc1`, for which the cell count reduction was -20% (inactive).

Take `Cc1ccc(S(=O)(=O)N(CC(=O)NCCSC2CCCCC2)c2ccccc2F)cc1`: the cell count reduction is -49.8% (inactive).

On to `O=C(NC1CC1)c1ccc2c(c1)NC(=O)c1ccccc1S2`, for which the cell count reduction is -13.8% (inactive).

As for `Cc1ccc(S(=O)(=O)N(CC(=O)N2CCc3ccccc3C2)c2cccc(Cl)c2)cc1`, the cell count reduction was 0% (inactive).

Turning to `C(=N/N1CCN(c2ccccc2)CC1)/c1cccs1`, the cell count reduction was -6.5% (inactive).

Take `CCCNS(=O)(=O)c1ccc2c(c1)CCCN2C(C)=O`: the cell count reduction was 100% (active).

As for `CC1CC(C)CN(C(=O)CSc2nnc(CSc3ncccn3)n2C)C1` (stereo unspecified), the cell count reduction was -24.8% (inactive).

In the case of `COc1ccc(-c2c(C(C)=O)c(C)nc3sc4c(=O)n(-c5ccc(C)cc5)nnc4c23)cc1`, the cell count reduction is -14.8% (inactive).

With `CCC(=O)NNc1cc(=O)c2c(=O)n(C)c(=O)n(C)c2[nH]1`, the cell count reduction was 13% (inactive).

Take `CN(C)Cc1ccccc1C1(O)c2ccccc2CSc2ccccc21` (stereo unspecified): the cell count reduction was 12.2% (inactive).

On to `O=C(CSc1ccc(/C=N/NC(=O)c2cccc(F)c2)o1)Nc1ccccc1`, for which the cell count reduction is -19.1% (inactive).

In the case of `Cc1nn(Cc2ccccc2Cl)c(C)c1NC(=O)Cn1nc([N+](=O)[O-])c(Cl)c1C`, the cell count reduction is 10.2% (inactive).

In the case of `C/C(=N\NS(=O)(=O)c1cccc([N+](=O)[O-])c1)c1cc2ccccc2o1`, the cell count reduction is -56% (inactive).

As to `Cc1ccc(NC(=S)NC(=O)c2ccc(-c3ccccc3)cc2)c(C)c1`, the cell count reduction was -14.1% (inactive).

With `Cc1ccc(N2CCN(C3=NC(=O)/C(=C\c4cccs4)S3)CC2)cc1`, the cell count reduction is -5.4% (inactive).

`Cc1ccc(Oc2ccc3c(c2)C(=O)N(c2cccc4cccnc24)C3=O)cc1`: the cell count reduction was 16.6% (inactive).

As for `CNC(=S)NNC(=O)c1sccc1OCc1ccccc1`, the cell count reduction was -14.5% (inactive).

Take `Clc1ccc(-n2nnnc2CN2CCCCC2)cc1Cl`: the cell count reduction is -12.5% (inactive).

Turning to `O=C(N/N=C\c1ccc(-c2ccc(Cl)c(Cl)c2)o1)C(=O)N1CCCC1`, the cell count reduction is -10.6% (inactive).

`CC(C(=O)Nc1ccc(F)c(F)c1F)N1CCCCCC1` (stereo unspecified): the cell count reduction is 0% (inactive).

For `Cc1ccc(/C=N/NC(=O)c2sccc2OCc2ccc(F)cc2)cc1`, the cell count reduction is -8.8% (inactive).

In the case of `Cc1cc(C)c2cc(CN(Cc3nnnn3Cc3ccc(F)cc3)C3CCCC3)c(=O)[nH]c2c1`, the cell count reduction was -8.7% (inactive).

Turning to `Cc1cc2[nH]ncc2cc1NC(=S)NC(=O)c1ccccc1`, the cell count reduction is -6% (inactive).

Consider `CC(C)C(=O)Nc1cccc(NC(=S)NC(=O)C(c2ccccc2)c2ccccc2)c1`, for which the cell count reduction is -31.2% (inactive).

Turning to `O=C(/C=C/c1ccco1)Nc1ccc(Oc2ccccc2)cc1`, the cell count reduction is -16.8% (inactive).

On to `Cc1cc([N+](=O)[O-])c(N2CCC[C@@H]2C(=O)O)c([N+](=O)[O-])c1`, for which the cell count reduction is -11.9% (inactive).

Turning to `CCC(C(=O)NCc1ccc(OC)cc1)n1nc(C)n2c(cc3occc32)c1=O` (stereo unspecified), the cell count reduction was -4.6% (inactive).

As for `COc1ccc2c(Cl)c(C(=O)NCc3ccco3)sc2c1`, the cell count reduction is -12% (inactive).

On to `Cc1cccc(N2CCN(S(=O)(=O)c3ccc4[nH]c(=O)c(=O)[nH]c4c3)CC2C)c1` (stereo unspecified), for which the cell count reduction was -4.3% (inactive).

Take `Cc1ccc(-n2nc(N)c3c(=O)oc(N(C)C)nc32)cc1`: the cell count reduction was 5% (inactive).

With `Cc1cccc(N(C(=O)c2ccc(CN3CCOCC3)o2)C(C(=O)NC2CCCCC2)c2ccc(F)cc2)c1` (stereo unspecified), the cell count reduction was -36.1% (inactive).

Turning to `COc1cccc2cc(C(=O)N3CCN(C(=O)c4ccccc4)CC3)c(=O)oc12`, the cell count reduction was -19.2% (inactive).

Take `O=C1CCN(C(=O)Nc2ccccc2)N1`: the cell count reduction was -11.8% (inactive).

`COc1ccc(CCNC(=S)NC(=O)/C=C/c2ccc(C)cc2)cc1OC`: the cell count reduction is -29.7% (inactive).

Turning to `COC(=O)c1cccc(N(C(=O)c2ccco2)C(C(=O)NC2CCCC2)c2ccco2)c1` (stereo unspecified), the cell count reduction was 1.3% (inactive).

`C=CCn1c(SCC(=O)c2c(N)n(C)c(=O)n(C)c2=O)nc2sc(CC)cc2c1=O`: the cell count reduction is -45.1% (inactive).

With `Cc1cc(C)n2nc(C(=O)NC(C)(C)C)nc2n1`, the cell count reduction is 14.4% (inactive).

As to `COC(=O)c1ccc(C2C(Oc3ccccc3C)C(=O)N2CCc2ccc(OC)c(OC)c2)cc1` (stereo unspecified), the cell count reduction is -15.9% (inactive).

Consider `CC(=O)N1CCc2cc(S(=O)(=O)Nc3ccccc3N3CCN(C)CC3)ccc21`, for which the cell count reduction is -25.4% (inactive).

Regarding `Cc1ccc(C)c(NC(=O)C2Cc3ccccc3CN2C(=O)OCc2ccccc2)c1` (stereo unspecified), the cell count reduction is -19.8% (inactive).

Regarding `CC(Oc1ccc(-c2ccccc2)c(F)c1)c1ccn(S(=O)(=O)c2cccc3ccccc23)n1` (stereo unspecified), the cell count reduction was -7.1% (inactive).

Turning to `COc1ccc(C(=O)NC(=S)Nc2ccccc2N2CCN(S(C)(=O)=O)CC2)cc1OC`, the cell count reduction is -26.7% (inactive).

Regarding `COc1cc(OC)cc(C(=O)NC(=S)N2CCN(c3ccc(C(F)(F)F)cc3[N+](=O)[O-])CC2)c1`, the cell count reduction was -5.1% (inactive).

With `CCOC(=O)C1=C(C)Nc2sc(C(=O)c3ccc(Br)cc3)c(N)c2C1c1ccc(C(=O)OC)cc1` (stereo unspecified), the cell count reduction is -15.9% (inactive).

For the molecule `Cc1cc(=O)oc2cc(OC(C)C(=O)Nc3ccc(N4CCOCC4)cc3)ccc12` (stereo unspecified), the cell count reduction is -7.6% (inactive).

For `O=C(CSc1nc2ccccc2o1)N1c2ccccc2Sc2ccc(Cl)cc21`, the cell count reduction was 4.3% (inactive).

Take `COc1ccccc1-c1n[nH]c2c1[C@H](C)CC[C@H]2C(C)C`: the cell count reduction is -1.8% (inactive).

For the molecule `O=C(NCc1cccnc1)c1cccnc1Sc1ccc(Cl)cc1`, the cell count reduction is -20.6% (inactive).

`COc1ccc(CN2CCn3ncc(C(=O)Nc4ccc(Cl)cc4Cl)c3C2=O)cc1`: the cell count reduction is -5.8% (inactive).

As to `CSCc1cc(N(C)C)nc(SCc2ccc(Cl)cc2Cl)n1`, the cell count reduction is -3% (inactive).

Turning to `CSc1nc2ccccc2cc1/C=C(\C#N)c1ccc(Cl)cc1Cl`, the cell count reduction was -9% (inactive).

As to `CCC(c1nnnn1C(C)(C)C)N(Cc1cc2cccc(C)c2n2nnnc12)C1CCCC1` (stereo unspecified), the cell count reduction was -17% (inactive).
